Not all results are given here.
aSyn UTR act = Activators via SNCA 5'UTR binding, MLPCN. alpha-synuclein 5'UTR reporter, activators screen. activity score, % (tested at 7.5 µM), hits read low. 7.1% of 300,000 active; in the data active = activity score below about -60%
An asterisk follows results filed as active.

SMILES	aSyn UTR act
COc1cccc(-c2nnc(SCC(=O)Nc3cc(C)on3)o2)c1	-66.2*
O=C(Nc1ccc2c(c1)oc1ccccc12)c1ccc(Br)o1	-210.0*
O=C(CSc1n[nH]c(-c2ccccn2)n1)Nc1ccc(Cl)cc1	73.6
CCCCOc1ccc(-c2cn3ccccc3n2)cc1[N+](=O)[O-]	-129.1*
Cc1ccsc1/C=C1\CCC(C2CCCC2)C1=O (configuration not stated)	-163.5*
Cc1cc(C(=O)CSc2nncs2)c(C)n1-c1ccc2c(c1)OCO2	-153.1*
COc1ccc(CCNC(=O)c2cc(COc3c(C)cccc3C)on2)c(OC)c1	-91.2*
O=c1c2c3c(sc2nc2n1CCCCC2)CCCCC3	-152.5*
CC(/C=N/Nc1nnc2c(n1)[nH]c1ccccc12)=C\c1ccco1	-165.3*
CC1CC(=O)c2c(cc3c(-c4c(O)cc(O)c5c(O)c6c(cc45)OC(C)CC6=O)c(O)cc(O)c3c2O)O1 (configuration not stated)	70.2
COC(=O)c1cccc(NC(=S)Nc2cccc(Cl)c2Cl)c1	-69.3*
CCOC(=O)C1CCN(C(=O)CCCOc2ccccc2)CC1	-120.5*
COCCNC(=S)N1CCC(C(=O)c2ccc3c(c2)OCCO3)CC1	-74.7*
Oc1ccccc1Nc1ncnc2c1oc1ccccc12	-88.0*
COc1ccc(NCc2nc3ccccc3n2C)cc1	-129.5*
Cc1nn(-c2cc(C)c3ccccc3n2)c2c1CCC2	-90.1*
CC(=O)N(C)c1ccc(NC(=O)c2ccco2)cc1	-80.0*
O=C1NCCc2c1[nH]c1ccc([N+](=O)[O-])cc21	70.1
Cc1cnc(NC(=O)C2COc3ccccc3O2)s1 (configuration not stated)	71.5
COC(=O)c1c(C)[nH]c(C(=O)OCc2ccc(F)cc2)c1C	-189.4*
Cn1c(=O)n(C)c2cc(NC(=O)CCl)ccc21	-180.0*
c1cncc(-c2nc3c(ccc4ccccc43)[nH]2)c1	-192.6*
COc1cc(NC(=O)c2ccccc2F)ccc1NC(=O)c1cc2ccccc2o1	-67.2*
COc1cccc(OCCOc2ccccc2[N+](=O)[O-])c1	-154.5*
N#CC1=C(N)Oc2cc(N)ccc2C1c1cc(Br)cs1 (configuration not stated)	-75.3*
SMILES	aSyn UTR act
Cc1ccc2nc(NC(=O)C3CCN(S(=O)(=O)c4cnc[nH]4)CC3)sc2c1	-78.0*
Clc1c(-c2ccccc2)nc2ccccn12	-151.6*
CCN(CC)S(=O)(=O)c1cc(C(=O)Nc2cc(C)[nH]n2)ccc1Cl	-161.0*
CC(=O)N1N=C(c2ccc(C)cc2)OC1c1ccc(Br)cc1 (configuration not stated)	-174.4*
Cc1cc(C)n2nc(C(=O)Nc3ccc4c(c3)OCO4)nc2n1	-112.9*
COc1ccccc1C(=O)NNC(=O)c1ccc(F)cc1	-92.4*
Clc1cccc(Cl)c1Cn1ccc(C2CC2)n1	-99.9*
CC1=C(C(=O)Nc2ccccn2)C(c2ccc(Br)cc2)NC(=S)N1 (configuration not stated)	-105.9*
COc1ccc(Cn2c(SCc3ccccc3C)nc3cc(OC)c(OC)cc3c2=N)cc1	92.9
COc1cc(C=O)ccc1OCc1ccc(Cl)nc1	-106.1*
COc1cc2nc(Nc3ccc(C)c(C)c3)nc(N)c2cc1OC	-131.3*
COc1ccc(-c2csc(NC(=O)CSc3n[nH]c(N)n3)n2)cc1	-123.3*
CC1=CCC(C(=O)O)C(C(=O)Nc2ccc(-c3nc4ccc(C)cc4s3)cc2)C1 (configuration not stated)	-131.2*
CC(C)(C)OC(=O)COc1ccc(/C=N/NC(=O)CN2CCCCC2)cc1	-85.7*
O=C1C2C3C=CC(C3)C2C(=O)N1/N=C/c1ccc(-c2ccccc2[N+](=O)[O-])o1 (configuration not stated)	-76.6*
CC(c1ccccn1)N(C)C(=O)c1ccc2nc(Cc3ccccc3F)oc2c1 (configuration not stated)	-101.9*
Brc1ccccc1C1=Nn2c(nnc2-c2ccccc2)SC1	57.5
Cc1cccc(C(=O)N2CCc3cc(-c4nc(NC(=O)CN5CCCC5)sc4C)ccc32)c1	-71.2*
Cc1c(C(=O)O)cnc2cc(-c3ccc(Cl)cc3)nn12	-70.7*
CC(C)c1ccc(CNc2c([N+](=O)[O-])c(=O)oc3ccccc23)cc1	-70.8*
COc1ccc(-c2csc(Nc3cccc(C)n3)n2)cc1	-231.9*
COc1cc(/C=N/Nc2nc3ccccc3[nH]2)ccc1O	-270.3*
CC(=O)c1c(C)[nH]c(C(=O)NCCc2cccc(C)c2)c1C	-170.4*
Cc1ccc(NC(=O)C(C)SCc2ccccc2)cc1 (configuration not stated)	-87.3*
Cc1ccc(-c2cc(C(=O)NCc3cnn(C)c3C)c3cc(Br)ccc3n2)cc1	-63.9*
SMILES	aSyn UTR act
CC(/C=C/c1ccccc1F)=N\NC(=O)C(C)C	-78.2*
COC(=O)c1c(NC(=O)COc2ccc(Cl)cc2)sc2c1CC(C)(C)NC2(C)C	82.9
Cc1nc(-c2ccccc2)sc1C(=O)Nc1ccccc1F	-66.4*
N=C(N)c1ccc(OCCCCCOc2ccc(C(=N)N)cc2)cc1	67.0
COC(=O)c1c(C)[nH]c(C(=O)/C=C/c2ccccc2)c1C	-107.3*
CCCCc1c(O)nc(SCC(=O)c2ccccc2)[nH]c1=O	-87.1*
NC(=O)c1ccc(CSc2nc3ccccc3s2)cc1	-100.9*
CC(C)c1ccc(CNc2ccc([N+](=O)[O-])cn2)cc1	-77.9*
COc1ccc(Nc2cc3n(c(=O)n2)CCc2cc(OC)c(OC)cc2-3)c(C)c1	80.1
COC(=O)c1ccc(N2OC3(C)C=CC2CC3)cc1 (configuration not stated)	-88.5*
COc1ccc(/C=C/C(=O)C(C(N)=O)=C2SCCS2)cc1	-109.0*
Cc1occc1C(=O)NN=C1C2CC3CC(C2)CC1C3	-140.9*
O=C(Nc1ccc2c(c1)OCO2)c1cnn2cccnc12	-141.5*
C=CCSc1ncnc2c1oc1nc3c(cc12)COC(C)(C)C3	-140.7*
CC(C)[C@@H](CO)NC(=O)c1ccc2c3n(nc2c1)-c1ccc(Cl)cc1CO3	-179.6*
CCSc1nc(N)c2c3c(sc2n1)CCC3	-89.4*
Cc1ccccc1-c1noc(-c2cccs2)n1	-250.6*
CC(C)=CCC/C(C)=C/CC(C)(C)CNCCN1CCNCC1	-64.2*
C/C(=N\Nc1cccc2cccnc12)c1ccc[nH]1	-122.6*
Cc1ccc(N2C(=O)c3n[nH]c(C)c3C2c2ccco2)cc1 (configuration not stated)	-65.2*
COc1ccc(C/C(C)=N/NC(=S)Nc2ccccc2)cc1	-123.9*
COc1ccc(Cn2c(/C=C/c3ccccc3)nc3ccccc32)cc1	-202.3*
Cc1csc(N/N=C/c2ccccc2F)n1	-200.5*
O=C(c1ccc(Cl)cc1)C(CN1CCCCC1)c1ccccc1 (configuration not stated)	-106.0*
Cc1ccc(C(=O)CN2C(=O)c3ccccc3S2(=O)=O)cc1	109.4
SMILES	aSyn UTR act
COc1ccc(C(=O)/C=C/C(=O)N(CC(=O)NC2CCCCC2)Cc2cccs2)c(O)c1	70.6
COc1cc(-c2noc(C)c2/C=C/c2ccc(OC(C)=O)cc2)cc(OC)c1OC	95.2
O=C(NC12CC3CC(CC(C3)C1)C2)c1ccc(-c2ccccc2Cl)o1	-220.4*
Cn1c(C(=O)N2CCc3ccccc3C2)cc2oc3ccccc3c21	-137.2*
Cc1cc(/C(N)=N/OC(=O)c2cccc(Cl)c2)no1	-192.7*
O=C(Nc1ccc(O)cc1)c1c(O)c2c([nH]c1=O)CCCC2	-131.0*
Cc1ccc(C2=NN(S(C)(=O)=O)C(c3ccc4c(c3)OCO4)C2)cc1 (configuration not stated)	-265.1*
O=C(N/N=C/c1cccnc1)c1ccc2c(c1)OCCO2	-82.4*
O=C(/C=C\c1ccccc1[N+](=O)[O-])Nc1ccccc1	-194.0*
Cc1cc(Cl)ccc1OCCCC(=O)N1CCCCC1	-100.5*
Cn1c(N2CCOCC2)c(/C=N/OC(=O)c2ccc(F)cc2)c2ccccc21	72.7
c1ccc(-c2cc(N3CCCCC3)ncn2)cc1	-134.8*
O=C(CSc1nnc(-c2ccc(O)cc2)o1)Nc1ccccc1Br	-132.2*
CC1CCCCC1NC(=O)c1cc2c(=O)n3ccccc3nc2n1C (configuration not stated)	-66.0*
Oc1cccc(NC(=S)N=Nc2c(O)[nH]c3ccccc23)c1	-158.2*
NNC(=O)c1cccc(COc2ccccc2Br)c1	-71.7*
